NS1 inh = inhibitors of influenza NS1 protein function; Potency, µM (series often up to 46.1 µM), for inactives: at the highest dose activity, positive = more growth; 270,000 compounds, 0.4% hits; AID 2326; also: potency is read from the fitted curve at half-maximal effect; actives are rising curves; nearly all actives have a fitted effect of over 50% in size
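OD600 was taken as the measure of yeast growth restored by compound in an NS1-expressing S. cerevisiae strain. Cells had been washed out of glucose medium and diluted 1:100 into galactose -URA medium, pH 6.0.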
CHX counter = affects cycloheximide protein synthesis inhibition readout, counter-screen | AID 2314 | 300,000 compounds, 12% hits | cell reporter, cycloheximide protein synthesis inhibition counterscreen | max response, %; in the data active = max response mostly above about 13%, no sharp cut-off; inactive = mostly below about 14%; also: read at 38.3 µM for the half of the compounds with a filed dose; 0% is about no effect
Pf growth 96h = inhibits malaria parasite growth, 96 h | 320,000 compounds, 6.9% hits | P. falciparum luciferase reporter growth, 96 h | Potency, µM (titrated, usually from 28.7 µM), inactives show top-dose activity change, negative = inhibition, actives largely listed as inhibitors; active = well fitted inhibition curve with a large enough effect; inconclusive = small, poorly fitted or top-dose-only effect, or another doubt; inactive = no such curve, though single readings can be large or run the other way; also: potency is read from the fitted curve at half-maximal effect; % is scaled to controls: 0 for no effect and ±100 for the full control effect
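Luminescence readout: decreased luciferase signal marks inhibited growth of reporter-expressing P. falciparum in infected red cells (2% hematocrit, 0.05% parasitemia final), exposed to compound two generations (96 h, 37 C, 5% CO2).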
SARS PLP yeast = blocks SARS-CoV papain-like protease in a yeast assay. S. cerevisiae expressing SARS-CoV PLpro, growth rescue. Potency, µM (highest dose often 32.9 µM), for inactives: top-dose activity, positive = growth rescue, most hits filed as activators. 330,000 compounds, 0.19% hits. AID 485353; also: potency is read from the fitted curve at half-maximal effect; 0% is about no effect; nearly all actives have a fitted effect of over 55% in size
Shiga toxin inh = Shiga toxin inhibition | inhibition, % at 38.7 µM | Vero cells, Shiga toxin protein synthesis inhibition reporter | AID 2315 | 290,000 compounds, 9.2% hits; in the data active = inhibition mostly above about 28%, no sharp cut-off; inactive = mostly below about 43%; also: 0% is about no effect
Pf growth 48h = P. falciparum growth inhibition at 48 hours (one generation). P. falciparum luciferase growth in erythrocytes, 48 h. 310,000 compounds, 5.9% hits. Potency, µM (doses to about 28.7 µM), without a hit: top-dose activity change, negative = inhibition, most hits filed as inhibitors; active = well fitted inhibition curve with a large enough effect; inconclusive = small, poorly fitted or top-dose-only effect, or another doubt; inactive = no such curve, though single readings can be large or run the other way; also: potency is read from the fitted curve at half-maximal effect; % is scaled to controls: 0 for no effect and ±100 for the full control effect
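Parasite viability was followed by luminescence of a genomically integrated firefly luciferase. Cultures held 0.1% parasitemia at 2% hematocrit (final), incubated under 5% CO2 at 37 C.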
* marks the source's active call; other numbers are inactive results; i = inactive; ? = inconclusive; nt = not tested or not shown; [ ] = another dose, or the depositor's remark. Only some compounds are listed: those with a hit (about 21% of all), similar ones and a draw of the others. Unless noted, calls follow the shape of the full dose curve.

SMILES	NS1 inh	CHX counter	Pf growth 96h	SARS PLP yeast	Shiga toxin inh	Pf growth 48h
CCc1ccc(C(=O)/C=C/Nc2ccc(S(=O)(=O)Nc3cnc4ccccc4n3)cc2)cc1	2.5%	13.7	-5.7%	1.3%	-2.6	-11.1%
COC(=O)[C@@]1(Cc2ccc(OC)cc2)[C@H]2c3cc(C(=O)N4CCCC4)n(CCN4CCNC4=O)c3C[C@H]2CN1C(=O)c1ccccc1	-1.8%	-1.3	1.65µM*	6.2%	-8.5	1.85µM*
COC(=O)[C@@]1(Cc2ccc(OC)cc2)[C@H]2c3cc(C(=O)N4CCCC4)n(Cc4ccc(OC)c(OC)c4)c3C[C@H]2CN1C(=O)c1ccccc1	13.5%	-1.9	1.47µM*	8.0%	-14.3	?
O=S(=O)(c1ccc(Cl)cc1)N1CCCC(c2nc(-c3ccc(F)cc3)no2)C1 (configuration not stated)	nt	nt	-9.9%	0.4%	nt	?
Cc1ccsc1/C=N/n1c(COc2ccccc2)n[nH]c1=S	9.0%	-3.4	0.0%	13.8%	-3.9	8.8%
Cc1ccc(SCC(=O)NCCSC(C)(C)C)cc1	-0.2%	28.5*	39.3%	3.1%	34.8	nt
CC(=O)Nc1ccc(NC(=O)CSc2cn(CC(=O)N3CCOCC3)c3ccccc23)cc1	2.0%	1.9	?	2.5%	-6.7	?
O=[N+]([O-])c1ccc(OC/C=C2\Oc3ccc([N+](=O)[O-])cc3C2N2CCOCC2)cc1 (configuration not stated)	14.2%	1.4	8.3%	-6.5%	-3.5	?
Cc1cc(C(=O)N/N=C/c2cccc([N+](=O)[O-])c2)c(C)n1-c1ccccc1	-1.0%	43.0*	?	7.6%	86.5*	?
Cc1cc2c(c(=O)o1)C1O[C@](c3ccsc3)(Cc3ccccc31)O2	?	-2.5	?	3.5%[6.58 µM]	i	1.9µM*
Nc1c(C(=O)NCCc2ccccc2)nnn1Cc1ccccc1	3.6%	29.6*	nt	23.1%	43.3*	32.1%
O=C1COc2ccc(C(=O)COC(=O)Cc3ccccc3F)cc2N1	nt	3.9	16.2%	1.6%	31.7	2.8%
COc1cc(OC)cc(-c2cc3ccc(OC)cc3cn2)c1	nt	nt	141.4%	-0.3%	nt	25.2%
CCOC(=O)C1CCN(C(=O)c2cccc(C(=O)N3CCC(C(=O)OCC)CC3)c2)CC1	-2.0%	-0.7	?	?	0.5	-9.7%
NS(=O)(=O)c1cccc(NS(=O)(=O)c2ccc(/C=C/C(=O)OCC(=O)c3ccccc3)cc2)c1	nt	-2.3	?	0.3%	7.5	-10.3%
CC(=O)Nc1ccc(NC(=O)CSc2ccc(C)cc2)cc1	1.7%	6.6	?	17.1%	19.8	nt
O=C(Nc1cc(Cl)ccc1N1CCCC1)C1=NN(c2ccccc2)C(=O)CC1	6.5%	1.4	9.28µM*	-0.5%	-5.3	-10.2%
COc1ccc(N2CCN(C(=O)Cn3nnc(-c4cccs4)n3)CC2)cc1	-4.3%	1.8	?	3.5%	-24.4	-2.2%
O=c1oc2ccccc2c2c1C1O[C@](c3ccsc3)(Cc3ccccc31)O2	13.3%	4.9	?	1.4%[6.58 µM]	i	1.69µM*
O=C(N/C=C/n1cnc2cc(C(F)(F)F)ccc21)c1ccccc1	4.2%	10.1	2.8%	-6.4%	-10.0	?
CCCCNC(=O)c1ccc2c(c1)ncn2C1CCCCC1	-3.3%	11.8	?	4.9%	-4.2	?
COC(=O)C1=CN(Cc2ccccc2)C=C(C(=O)OC)C1c1cc(F)ccc1F	5.1%	6.1	7.38µM*	-2.9%	-7.5	7.38µM*
CCOC(=O)N1CCN(S(=O)(=O)N2CCCC(C(=O)NCc3ccccc3Cl)C2)CC1 (configuration not stated)	-13.8%	-5.6	11.7µM*	5.2%	-9.0	6.5%
COc1ccc([C@]23Cc4cc(OC)c(OC)cc4C(O2)c2c(cc(-c4ccccc4)oc2=O)O3)cc1	19.6%	-2.7	?	-4.9%[6.58 µM]	i	?
CC(C)c1ccc(NC(=O)Cn2nnc(C(=O)NCc3ccc4c(c3)OCO4)c2N)cc1	5.9%	12.0	9.28µM*	4.1%	0.8	-17.0%
CC(C)(C)c1ccc(N=C2SCC(=O)N2Cc2cccs2)cc1	-0.7%	46.9*	-31.6%	-4.1%	49.7*	?
COC(=O)Cn1nnc(-c2cccc(OC)c2)n1	-4.0%	21.9*	1.4%[5.75 µM]	0.7%	65.4*	2.2%

Screens from PubChem.
